Source: PubChem
PP5 inh: blocks human protein phosphatase 5 activity; AID 1987; inhibition, % at 6.7 µM; purified PP5c, OMFP substrate fluorescence; actives 0.18% (n = 320,000);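 active = inhibition above the campaign's mean inhibition across all tested compounds plus 3 SD, cut at about 9.5% in these data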;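 note: 0% = DMSO only and 100% = 100 µM cantharidin control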
SKKanGAS inh: inhibitors of SKKanGAS S. pyogenes growth in kanamycin (SK-promoter or general growth effect); BacTiter-Glo, 6 h; inhibition, % at 7.5 µM; actives 1.3% (n = 300,000);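 active = mean replicate score, as percent of positive control median, at least 50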;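 note: strain carries kanamycin resistance gene driven by streptokinase promoter and grows in 40 µg/ml kanamycin; loss of luminescence reflects streptokinase promoter inhibition or plain growth inhibition; 0% = median of DMSO wells and 100% = positive control at its reference dose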
Granule exo inh: blocks lytic granule exocytosis; TALL-104 LAMP-1 surface exposure, flow cytometry; cells stimulated with thapsigargin and PMA; inhibition, % at 10 µM; actives 0.66% (n = 360,000); AID 651702;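 active = inhibition above about 55%, limit read from the data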
IDE inh: inhibits human insulin-degrading enzyme in HEK cells; P14735; FAbetaB cleavage, fluorescence polarization; inhibition, % at 5.59 µM; actives 0.41% (n = 320,000);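 active = percent inhibition above the average of all tested compounds plus 3 SD, set per screening campaign, cut at about 16% in these data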;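 note: IDE supplied by intact live HEK cells; FP after avidin binding of uncleaved biotin substrate so inhibition keeps polarization high; 0% = DMSO wells and 100% = 60 µM reference IDE inhibitor Ii1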
IDE act: activators of human insulin-degrading enzyme in cells; actives 0.073% (n = 340,000); P14735; AID 493087; HEK cells, FAbeta-B cleavage, fluorescence polarization; 0% vehicle, 100% cell-free pure enzyme wells; activation, % at 5.96 µM;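 active = activation above the mean of all tested compounds plus 3 SD, set per screening campaign, cut at about 17% in these data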
PP1 inh: blocks human PP1-alpha phosphatase, a PP5 counter-screen; inhibition, % at 6.7 µM; AID 2235; purified PP1alpha, OMFP fluorescence; actives 0.9% (n = 320,000);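 active = inhibition above the mean inhibition of all tested compounds plus 3 SD, computed separately for each screening campaign, cut at about 15% in these data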
Target sequence (P62136 whole entry, looked up): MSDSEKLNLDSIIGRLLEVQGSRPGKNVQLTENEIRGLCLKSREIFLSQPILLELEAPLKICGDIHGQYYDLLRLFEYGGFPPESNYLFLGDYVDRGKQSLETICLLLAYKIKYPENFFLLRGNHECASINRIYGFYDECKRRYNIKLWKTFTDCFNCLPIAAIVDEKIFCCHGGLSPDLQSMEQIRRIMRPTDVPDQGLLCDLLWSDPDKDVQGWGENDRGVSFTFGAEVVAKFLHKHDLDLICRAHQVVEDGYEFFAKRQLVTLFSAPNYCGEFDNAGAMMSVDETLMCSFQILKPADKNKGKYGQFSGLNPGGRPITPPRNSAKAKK
Numbers without * were called inactive; · = no result shown. Only some compounds are listed: those with a hit (about 2.8% of all), similar ones and a draw of the others.

SMILES	PP5 inh	SKKanGAS inh	Granule exo inh	IDE inh	IDE act	PP1 inh
COc1ccc(C(C)=O)cc1COc1ccc(Cl)cc1Cl	3	4	0	-3	·	0
CC(C)(C)c1cc[n+](C2=C([O-])c3ccccc3C(=O)/C2=N\S(=O)(=O)c2ccccc2)cc1	4	86*	12	1	·	1
COc1cc(/C=C(\CC(=O)O)c2nc3ccccc3s2)ccc1OCC(=O)Nc1ccccc1F	·	·	-1	·	5	·
C/C(=N\NC(=O)CN1CCN(Cc2ccccc2)CC1)c1ccncc1	-1	-25	5	0	3	-2
CN1CCN(C(=O)C[C@@H]2CC[C@@H]3[C@H](COC[C@@H](O)CN3Cc3cccc(Cl)c3)O2)CC1	·	·	-5	·	·	·
CCCCn1nnnc1C(c1ccccc1)N1CCN(c2ccc(F)cc2)CC1 (centres undefined)	·	·	-3	·	·	·
COc1ccc2c(-c3ccccc3)cc(SCC(=O)NC(N)=O)nc2c1	0	-10	6	5	26*	0
CCOc1ccc(N2C(=O)C3Sc4[nH]c(=O)sc4C(c4ccc(OC)c(OC)c4)C3C2=O)cc1 (centres undefined)	2	-14	-9	-4	7	-2
Cn1c(SCc2nc(-c3ccc(Br)cc3)no2)nnc1-c1ccco1	1	0	-3	9	-8	2
CCc1ccc(CN(C)Cc2nc(-c3cccc(Cl)c3)no2)nc1	5	62*	2	3	1	7
CNc1nc(Nc2ccc(C)c(Cl)c2)c2cnn(C)c2n1	6	-2	-8	1	2	1
COc1ccc(-c2csc(NC(=O)C3CSC4(C)CCC(=O)N34)n2)c(OC)c1 (centres undefined)	2	25	-17	4	3	2
O=S(=O)(Nc1ccc(-n2cccc2)cc1)c1ccc(Cl)c(Cl)c1	2	50*	0	7	5	1
CC(C)Cn1c(=O)c(C(=O)Nc2ccncc2)c(O)c2ccccc21	-1	96*	-4	2	-2	8
C#CCNC(=O)C1CCN(c2ccc(S(=O)(=O)N3CCOCC3)cc2Cl)CC1	2	-5	3	2	2	-4
Cc1[nH]c2ccccc2c1C(=O)COC(=O)c1ccc2c(=O)n3c(nc2c1)CCC3	-1	93*	0	-2	5	-2
CCCNC(=O)c1ccc(N2CCC3(CC2)CC(c2ccccc2)=NO3)c(NC(=O)c2ccc(Br)cc2)c1	2	20	-3	-2	6	9
CCN(CCCn1c(SCC#N)nc2ccccc2c1=O)c1ccccc1	2	61*	6	3	4	4
COc1ccc(-c2nc(-c3cccs3)c(-c3cccs3)[nH]2)cc1OC	4	68*	-1	0	11	-1
CCn1cc(C(=O)NC(=S)Nc2ccccc2Br)cn1	1	51*	1	-3	6	-4
Cc1ccc(Nc2nnc(SCC(=O)c3ccc(Br)s3)s2)c(C)c1	3	29	-1	3	0	17*
O=C(CC(=O)c1cc(Cl)ccc1O)c1ccccc1	0	111*	0	2	-8	0
Cc1ccc(C(=O)NC(=S)NNC(=O)COc2ccccc2C)cc1	1	118*	-5	2	1	-2
Cc1ccc(C(=O)NCCc2nnc3c(C(F)(F)F)cc(Cl)cn23)o1	0	-6	-4	-1	4	-1
CCC(C(=O)OCC(=O)NCc1ccc2c(c1)OCO2)c1ccccc1 (centres undefined)	·	·	-2	-2	1	·
SMILES	PP5 inh	SKKanGAS inh	Granule exo inh	IDE inh	IDE act	PP1 inh
O=C(N/N=C/c1ccco1)c1cc(-c2ccccc2)n[nH]1	0	-11	0	-1	2	1
CCOC(=O)c1sc(N)c(C(=O)OCC)c1COC(=O)C1CC(=O)N(Cc2ccco2)C1 (centres undefined)	1	3	3	0	7	0
COCc1cc(=O)[nH]c(Nc2nc3ccccc3o2)n1	1	53*	0	-5	0	2
COC(=O)c1sc(-c2ccc(Cl)cc2)cc1NC(=O)c1ccccc1C(=O)O	-1	2	-3	-1	7	2
COc1ccccc1NNC(=O)C(O)(c1ccccc1)c1ccccc1	0	-4	104*	9	2	-6
Cc1ccc(/C=C/C2=Cc3c(sc(NC(=O)CSc4n[nH]c(N)n4)c3C#N)C(C)(C)C2)o1	-8	55*	·	4	·	57*
COc1ccc(C(=O)c2ccc(N3CCN(C4CC(=O)NC4=O)CC3)cc2)cc1F (centres undefined)	4	73*	-6	2	3	2
O=C(CC12CC3CC(CC(C3)C1)C2)NC(=S)Nc1ccc(CN2CCOCC2)cc1	-1	3	-1	-2	6	-2
Cc1ccc(CNC(=O)c2ccc(N3CCC4(CC3)CC(c3ccccc3)=NO4)c(NC(=O)c3ccc(Cl)c([N+](=O)[O-])c3)c2)cc1	0	13	0	1	2	15*
CC1=C(C(=O)OCCOC(C)C)C(c2cc3c(cc2Br)OCO3)C2=C(CCCC2=O)N1 (centres undefined)	2	-3	100*	-1	-4	-2
COc1ccccc1NNC(=O)C(O)(c1ccccc1OC)c1ccccc1OC	0	-13	-8	-2	4	-11
O=C(Nc1nccs1)c1sc2ccccc2c1Cl	1	50*	-5	-6	0	0
NS(=O)(=O)c1ccc(CCNCc2cc(Cl)ccc2OCc2ccccc2)cc1	1	2	7	-1	-2	7
CNC(=S)N1CCN(c2nc3ccccc3s2)CC1	-2	-4	-4	-2	-5	0
COc1ccc(-c2c(C)[nH]n3c(=O)c(Cc4ccccc4)c(C)nc23)cc1OC	3	3	-1	1	-4	11
CCOc1ccccc1NC(=O)NC(=O)N(C)S(=O)(=O)c1ccc(C)cc1	1	-7	-2	-2	4	2
Nc1ccc2cc3[nH]c4cc(N)ccc4c3nc2c1	·	·	5	·	53*	·
CCOc1ccc(S(=O)(=O)Nc2ncn[nH]2)cc1	-1	1	1	1	0	-1
O=C(NCCNC(=O)C(c1ccccc1)c1ccccc1)c1ccco1	0	-6	-6	1	4	-2
CCCCCCC(=O)NNC(=O)c1c(O)c2ccccc2n(CC)c1=O	0	112*	3	-3	7	1
Cc1cc(C)nc(OC(C(=O)O)C(OCC(C)C)(c2ccccc2)c2ccccc2)n1 (centres undefined)	1	-5	-1	2	3	7
Oc1ccc(Cl)c2cccnc12	·	·	0	·	5	·
CCOCCn1c(=O)c2c(nc3n2CCCN3CCc2ccccc2)n(C)c1=O	1	0	-20	-7	1	1
